In the library only some 2.3% were active in any assay of this set; here they are far more common.
M1 ag: human M1 muscarinic receptor agonism; P11229; CHO-K1 hM1, Fluo-8 calcium fluorescence, agonist mode; 0% DMSO, 100% acetylcholine EC100; activation, % at 3 µM; actives 0.33% (n = 360,000);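 active = activation above the run's mean compound activation plus 3 SD, cut at about 16% in these data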;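 note: peak over basal fluorescence ratio within a 140 s kinetic read after compound addition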
Target sequence (P11229 whole entry, looked up): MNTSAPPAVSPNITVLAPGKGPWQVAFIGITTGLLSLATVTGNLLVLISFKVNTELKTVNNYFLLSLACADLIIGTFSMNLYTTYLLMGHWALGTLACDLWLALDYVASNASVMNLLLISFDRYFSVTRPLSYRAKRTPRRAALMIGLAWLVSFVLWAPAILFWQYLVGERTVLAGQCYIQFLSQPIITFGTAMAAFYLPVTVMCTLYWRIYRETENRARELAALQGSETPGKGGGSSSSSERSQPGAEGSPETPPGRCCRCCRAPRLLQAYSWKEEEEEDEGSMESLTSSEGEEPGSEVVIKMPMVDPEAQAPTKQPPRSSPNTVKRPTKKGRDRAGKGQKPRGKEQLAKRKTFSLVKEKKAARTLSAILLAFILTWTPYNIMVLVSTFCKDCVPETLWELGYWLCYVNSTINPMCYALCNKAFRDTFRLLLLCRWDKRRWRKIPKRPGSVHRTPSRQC
CHO-K1 Ca antag: counter-screen for M1 antagonists: effect in parental CHO-K1 cells; ATP-induced calcium, Fluo-8 fluorescence; inhibition, % at 3 µM; actives 0.6% (n = 360,000);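 active = inhibition above a per-plate cutoff, the plate's mean sample inhibition plus 3 SD, cut at about 24% in these data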
M1 PAM parental: M1 PAM counterscreen hit in parental CHO-K1 cells. ATP EC20, Fluo-8 calcium fluorescence; 0% at ATP EC20, 100% at ATP max. actives 0.02% (n = 360,000). AID 602247. activation, % at 3 µM;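 active = activation above the run cutoff, the mean activation of all test compounds plus 3 SD, cut at about 40% in these data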;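 note: peak over basal fluorescence ratio in a 140 s read after ATP addition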
CHRM1 PAM: positive allosteric modulators of human M1 muscarinic receptor; P11229; CHO-K1 hM1, Fluo-8 calcium fluorescence, ACh EC20; 0% = ACh EC20, 100% = maximal ACh; activation, % at 3 µM; actives 0.088% (n = 360,000); AID 588819; in the data active = activation above about 19%, passing the limit was not always enough
CHO-K1 Ca ag: nonselective activator or artifact in parental CHO-K1 cells. activation, % at 3 µM. actives 0.48% (n = 360,000). Fluo-8 calcium fluorescence; scaled to maximal ATP response, vehicle zero; in the data active = activation above about 15%;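 note: untransfected CHO-K1 host cells lacking M1 receptor as counterscreen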
M1 antag: blocks human M1 muscarinic receptor; actives 1.3% (n = 360,000); inhibition, % at 3 µM; CHO-K1 hM1, Fluo-8 calcium fluorescence, ACh EC80 antagonist;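 active = percent inhibition above its own plate's cutoff, namely the mean of that plate's compound wells plus 3 SD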;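 note: peak over basal fluorescence ratio during 140 s after agonist addition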
Large screens that a line does not name were inactive.

O=C(Nc1cccc(-c2cnc3ccccc3n2)c1)c1ccccc1	none
CCN(Cc1ccncc1)C(=O)c1ccccc1NS(=O)(=O)c1ccc(Br)cc1	none
CCCCC(=O)Nc1ccc(C(=O)NCc2ccncc2)cc1	CHO-K1 Ca antag 25.1
C[C@H]1CN([C@@H](C)CO)C(=O)c2cc(Br)cnc2O[C@H]1CN(C)C(=O)C1CC1	none
O=C(COC(=O)c1c2c(nc3ccccc13)/C(=C\c1cccs1)CCC2)Nc1ccccc1	M1 antag 32
COc1ccc(Cl)cc1C(=O)NNC(=S)NC(=O)c1ccc(F)c(F)c1	M1 ag 37
O=C(NCCCCCCCN1CCCCCCC1)C(C1CCCCC1)C1CCCCC1	M1 antag 57
O=C(CNC(=O)c1ccccc1Cl)N/N=C/C=C/c1ccccc1	none
CC1=CC(C)(C)N(C(=O)CNC2CCCCC2)c2cc(C)ccc21	M1 antag 99.5
CCN(CC)c1ccc(/C=C/c2cc(-c3ccccc3)c3ccccc3n2)cc1	M1 ag 18, M1 antag 36
O=C(NC(=S)Nc1ccc(S(=O)(=O)N2CCCCC2)cc1)c1ccccc1	CHRM1 PAM 19
COc1ccc(OCC(=O)Nc2nccs2)cc1	CHO-K1 Ca ag 17
CC(=O)Nc1ccc(CN2CCN(C3CCCCC3)C(CCO)C2)cc1 (stereo not given)	M1 antag 24
C/C(=N\OC(=O)c1c(-c2ccccc2Cl)noc1C)c1nccs1	none
CN1CCCC(OC(=O)CCCCC(=O)OC2CCCN(C)C2)C1 (stereo not given)	CHO-K1 Ca antag 26.3
COc1ccc(-c2nc3ccccc3c(=O)n2-c2c(C)n(C)n(-c3ccccc3)c2=O)cc1	none
CCC1CCCCN1C(=O)CCS(=O)(=O)c1ccc2c(c1)CCN2C(C)=O (stereo not given)	none
N#C/C(=N\Nc1cccc(C(F)(F)F)c1)C(=O)c1csc(-c2cccnc2)n1	CHO-K1 Ca antag 24.1
c1ccc(CCNc2nc(-c3ccncc3)nc3ccccc23)cc1	M1 antag 35
O=c1[nH]c(Cc2ccccn2)nc2scc(-c3ccc(Cl)cc3)c12	M1 ag 26
CCc1ccccc1NC(=O)COc1ccc2c(c1)OCO2	none
CCCCN1CCc2[nH]c(=S)[nH]c(=O)c2C1	CHRM1 PAM 25
COc1ccc(N=C2SCC(c3ccc([N+](=O)[O-])cc3)=NN2CCO)cc1	CHO-K1 Ca ag 15
CC(=O)Nc1ccc(S(=O)(=O)N(C)CC(=O)N(C)Cc2sccc2C)cc1	none
COc1cccc(S(=O)(=O)N(C)C[C@@H]2Oc3ncc(C#CCN(C)C)cc3C(=O)N([C@H](C)CO)C[C@H]2C)c1	M1 antag 48.7
Cc1ccc(NS(=O)(=O)c2cccc3nsnc23)cc1C	M1 antag 40
CC(=O)Nc1ccc(NC(=O)COc2cccc3c2OC(C)(C)C3)cc1	none
CCCN(C(=O)c1cccc(S(=O)(=O)N2CCN(Cc3ccccc3)CC2)c1)C1CCS(=O)(=O)C1 (stereo not given)	none
COc1ccc(-n2nnnc2C(c2ccccc2)N2CCN(C/C=C/c3ccccc3)CC2)cc1 (stereo not given)	M1 antag 68
CN1CCN(S(=O)(=O)c2ccc(NC(=O)Nc3cccc(Cl)c3)cc2)CC1	none
CCOC(=O)C1=C(SCC)c2cc3c(n2C1=O)CCCC3	none
Cc1nc([N+](=O)[O-])c(SCC(O)CCl)n1Cc1ccc(Cl)cc1 (stereo not given)	CHO-K1 Ca ag 23.1
CC1CCN(CCOc2ccc(OCc3ccccc3)cc2)CC1	M1 antag 61
CC1CN(C(=O)c2ccc(S(=O)(=O)Nc3cccc(C(F)(F)F)c3)cc2)CC(C)O1 (stereo not given)	M1 ag 24.8, CHO-K1 Ca ag 21.5
Cc1ccc(C(=O)NNC(=O)c2ccco2)cc1	none
O=C(c1ccc2c(=O)n3c(nc2c1)CCCCC3)N1CCN(c2cccc(Cl)c2)CC1	M1 antag 32
Cc1ccc2nc(NC(=O)c3ccc(NS(=O)(=O)c4cccs4)cc3)sc2c1	none
O=C(CCc1ccccc1)NNC(=S)NC(=O)c1ccccc1	none
C[N+]1(CCOC(=O)C2(c3ccccc3)CCCC2)CCCCC1	M1 antag 99.7
Cc1nn(S(=O)(=O)c2ccccc2)c(C)c1Sc1ccc([N+](=O)[O-])cc1	none
C[N+]1(CC(=O)Nc2ccccc2Cl)CCN(C(=O)c2cccs2)CC1	M1 antag 33.3
COc1ccc(-c2cn(-c3ccccc3)c3[n+]2CCS3)cc1	M1 antag 40
COc1ccccc1C(CNC(=O)c1cccc(S(=O)(=O)NCc2ccccc2)c1)N(C)C (stereo not given)	M1 antag 49.9
Cc1cc(C)cc(N(CC(=O)NCc2ccc(F)cc2)C(=O)c2snc(C(N)=O)c2N)c1	M1 ag 16
CCC(=O)c1ccc(OCC(=O)Nc2nc(-c3cccnc3)cs2)cc1	M1 antag 27
C#CCOc1ccccc1C(N)=O	none
COc1ccc(C2CC=C(C(C)=O)CN2S(=O)(=O)c2ccccc2)cc1 (stereo not given)	CHO-K1 Ca antag 24
CCN(CC)S(=O)(=O)c1cccc(C(=O)NCC(c2ccccc2)N(C)C)c1 (stereo not given)	M1 antag 55.0
COc1ccc(C2/C=C\CN(C(=O)Nc3ccc(C(F)(F)F)cc3)CC(=O)N2Cc2ccc(F)cc2)cc1 (stereo not given)	M1 antag 37.9
CN(C)c1ccc(CC(=O)N2CCCCC2c2cc(C(=O)Nc3cccc(C#N)c3)no2)cc1 (stereo not given)	none
Cc1cc2nc(-c3ccc(C#N)cc3)c(Cc3ccsc3)n2c(C)c1Br	none (no result: M1 ag, CHRM1 PAM, M1 antag)
COCCNC(=O)C1CCCN(Cc2ccccc2)CC1 (stereo not given)	none
CN(C)c1ccc(C=NNc2nc3c([nH]2)c(=O)n(C)c(=O)n3C)cc1	M1 antag 24
O=C1C(=O)N(CCCc2ccccc2)c2ccccc21	M1 ag 18
Cc1cc(C)n2nc(SCCOc3ccccc3F)nc2n1	none
C#CC[N+](C)(C)CCCCCCCCC	none
CCN(CC)C1CCN(C(=O)c2cc(COc3cccc4cccnc34)on2)C1 (stereo not given)	M1 antag 73.2
C/C(=N\NC(=O)Cc1c(Cl)cccc1Cl)c1cccnc1	none
CCN(Cc1ccccc1)S(=O)(=O)c1ccc(C(=O)N(CCCN(C)C)c2nc3cc4c(cc3s2)OCCO4)cc1	M1 antag 21
COc1cc(/C=N/NC(=O)CCC(=O)NC2CCCCC2)ccc1C	none
COC(=O)c1c(NC(=O)C(=O)N2CCOCC2)sc2c1CCCC2	none

Bioassay records deposited in PubChem by The Scripps Research Institute Molecular Screening Center.
